Source: PubChem BioAssay AID1159580 (chemical genetic matrix, 2015)
“And” between values parts separate entries of the source, which are not always exact repeats. Equal entries are not always repeated. Hit rate of the full screen: of about 5,500 compounds, about 2,000 (36%) were called active. Not shown: some 18% with an inconclusive outcome. Rule as the data show it: active = normalized growth mostly below about 0.91 (no sharp cut-off); inconclusive = no clear call, values can overlap the other calls; inactive = mostly above about 0.92. Some of the results follow.

Assay: chemical genetic growth profiling, strain panel (AID 1159580);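 also: tested at 20 µM; growth read once vehicle control cultures reached saturation at 30 °C; 1 = growth at the plate median or of vehicle wells; lower values mean less growth of the strain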
Conditions: S. cerevisiae deletion strains, growth OD

Measured: normalized growth

Cc1cc(-c2ccccc2)nnc1NCCN1CCOCC1
inactive: locus YAL013W, strain DEP1, stronger effect = lower value 1 | locus YAL021C, strain ccr4, stronger effect = lower value 0.985 | locus YAL026C, strain drs2, stronger effect = lower value 0.991 | locus YAL030W, strain snc1, stronger effect = lower value 0.986 | locus YBL061C, strain skt5, stronger effect = lower value 0.991 | locus YBR009C, strain hhf1, stronger effect = lower value 0.989 | locus YBR021W, strain FUR4, stronger effect = lower value 0.999 | locus YBR023C, strain chs3, stronger effect = lower value 0.989 | locus YBR171W, strain sec66, stronger effect = lower value 0.977 | locus YBR229C, strain ROT2, stronger effect = lower value 1.01 | locus YBR231C, strain swc5, stronger effect = lower value 0.989 | locus YBR279W, strain paf1, stronger effect = lower value 0.986 | locus YCL011C, strain gbp2, stronger effect = lower value 0.983 | locus YCL016C, strain dcc1, stronger effect = lower value 0.984 | locus YCL029C, strain bik1, stronger effect = lower value 0.964 | locus YCL061C, strain MRC1, stronger effect = lower value 0.985 | locus YCL069W, strain vba3, stronger effect = lower value 0.988 | locus YCR088W, strain abp1, stronger effect = lower value 0.99 | locus YDL005C, strain med2, stronger effect = lower value 0.99 | locus YDL035C, strain GPR1, stronger effect = lower value 1.03 | locus YDL040C, strain nat1, stronger effect = lower value 0.992 | locus YDL074C, strain BRE1, stronger effect = lower value 0.986 | locus YDL101C, strain DUN1, stronger effect = lower value 0.995 | locus YDL134C, strain PPH21, stronger effect = lower value 1.01 | locus YDL185W, strain tfp1, stronger effect = lower value 0.941 | locus YDL192W, strain arf1, stronger effect = lower value 0.974 | locus YDR001C, strain nth1, stronger effect = lower value 0.99 | locus YDR069C, strain doa4, stronger effect = lower value 1 | locus YDR101C, strain arx1, stronger effect = lower value 0.977 | locus YDR137W, strain rgp1, stronger effect = lower value 0.991 | locus YDR150W, strain NUM1, stronger effect = lower value 0.992 | locus YDR159W, strain sac3, stronger effect = lower value 1.01 | locus YDR162C, strain NBP2, stronger effect = lower value 1.01 | locus YDR195W, strain ref2 0.974 | locus YDR297W, strain sur2, stronger effect = lower value 0.997 | locus YDR318W, strain mcm21, stronger effect = lower value 0.98 | locus YDR334W, strain swr1, stronger effect = lower value 0.983 | locus YDR335W, strain msn5, stronger effect = lower value 0.986 | locus YDR388W, stronger effect = lower value 0.986 | locus YDR392W, strain spt3, stronger effect = lower value 0.924 | locus YDR502C, strain sam2, stronger effect = lower value 1 | locus YEL003W, strain gim4, stronger effect = lower value 0.998 | locus YEL037C, strain rad23, stronger effect = lower value 0.994 | locus YEL061C, strain CIN8 (second series), stronger effect = lower value 0.991 | locus YEL061C, strain CIN8, stronger effect = lower value 0.997 | locus YER015W, strain faa2, stronger effect = lower value 0.997 | locus YER016W, strain bim1, stronger effect = lower value 1 | locus YER110C, stronger effect = lower value 0.982 | locus YER111C, strain swi4, stronger effect = lower value 0.985 | locus YER155C, strain BEM2 (second series), stronger effect = lower value 1 | locus YER155C, strain BEM2, stronger effect = lower value 1 | locus YER167W, strain BCK2, stronger effect = lower value 1 | locus YFR010W, strain ubp6, stronger effect = lower value 0.992 | locus YGL078C, strain dbp3, stronger effect = lower value 0.991 | locus YGL086W, strain mad1, stronger effect = lower value 1.01 | locus YGL167C, strain pmr1, stronger effect = lower value 0.991 | locus YGL173C, strain kem1, stronger effect = lower value 0.983 | locus YGL227W, strain vid30, stronger effect = lower value 0.987 | locus YGL240W, strain doc1, stronger effect = lower value 0.974 | locus YGL248W, strain PDE1, stronger effect = lower value 1.02 | locus YGL253W, strain hxk2, stronger effect = lower value 0.987 | locus YGR078C, strain PAC10, stronger effect = lower value 1 | locus YGR135W, strain pre9, stronger effect = lower value 0.993 | locus YGR229C, strain SMI1, stronger effect = lower value 1.03 | locus YGR252W, strain gcn5, stronger effect = lower value 1.13 | locus YHR013C, strain ard1, stronger effect = lower value 0.983 | locus YHR027C, strain rpn1, stronger effect = lower value 0.987 | locus YHR030C, strain SLT2, stronger effect = lower value 1 and 0.966 | locus YHR079C, strain IRE1 (second series), stronger effect = lower value 0.972 | locus YHR079C, strain IRE1, stronger effect = lower value 0.961 | locus YHR094C, strain hxt1, stronger effect = lower value 0.969 | locus YHR129C, strain ARP1, stronger effect = lower value 0.996 | locus YHR142W, strain chs7, stronger effect = lower value 0.981 | locus YHR200W, strain rpn10, stronger effect = lower value 0.97 | locus YIL066C, strain RNR3, stronger effect = lower value 1.01 | locus YIL073C, strain SPO22, stronger effect = lower value 0.953 | locus YIL125W, strain kgd1, stronger effect = lower value 0.977 | locus YIR030C, strain dcg1, stronger effect = lower value 0.979 | locus YJL092W, strain hpr5, stronger effect = lower value 0.988 | locus YJL095W, strain BCK1 (second series), stronger effect = lower value 0.99 | locus YJL095W, strain BCK1, stronger effect = lower value 0.976 and 0.961 | locus YJL115W, strain asf1, stronger effect = lower value 0.991 | locus YJL129C, strain trk1, stronger effect = lower value 0.968 | locus YJL134W, strain LCB3, stronger effect = lower value 1.01 | locus YJL154C, strain vps35, stronger effect = lower value 1 | locus YJL164C, strain tpk1, stronger effect = lower value 0.987 | locus YJL166W, strain qcr8, stronger effect = lower value 0.993 | locus YJL168C, strain set2, stronger effect = lower value 0.973 | locus YJL187C, strain SWE1 (second series), stronger effect = lower value 0.997 | locus YJL187C, strain SWE1, stronger effect = lower value 0.986 | locus YJR043C, strain POL32, stronger effect = lower value 0.99 | locus YJR066W, strain TOR1, stronger effect = lower value 0.918
